Rango release inh: inhibitors of RanGTP-induced Rango-importin beta complex dissociation; O95149+P62826; Biochemical FRET Rango-importin beta, RanGTP-induced dissociation; Potency, µM (titrated, usually from 46.1 µM), without a hit: at the top dose activity change, negative = inhibition; 0.071% of 340,000 active; AID 540253; calls by dose curve; note: % of control where 0% means no effect; nearly all actives have a fitted effect of over 45% in size
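FRET read at 45 min, room temperature: inhibitors block the CFP/YFP signal rise when RanGTP (0.6 uM Ran, 2 mM GTP, 0.2 uM RCC1) frees Rango (0.1 uM) from importin beta (0.25 uM). Pre-read after 5 min compound exposure flags interference.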
Rango-impB inh: prevents formation of the Rango-importin beta complex; Q14974; Rango CFP/YFP FRET sensor + importin beta, 45 min; Potency, µM (series often up to 92.2 µM), for the others: top-dose inhibition of complex formation; 0.031% of 340,000 active; calls by dose curve;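 note: 0% = DMSO wells and 100% = buffer wells lacking importin beta; nearly all actives have a fitted effect of over 15% in size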
Target sequence (Q14974 whole entry, looked up): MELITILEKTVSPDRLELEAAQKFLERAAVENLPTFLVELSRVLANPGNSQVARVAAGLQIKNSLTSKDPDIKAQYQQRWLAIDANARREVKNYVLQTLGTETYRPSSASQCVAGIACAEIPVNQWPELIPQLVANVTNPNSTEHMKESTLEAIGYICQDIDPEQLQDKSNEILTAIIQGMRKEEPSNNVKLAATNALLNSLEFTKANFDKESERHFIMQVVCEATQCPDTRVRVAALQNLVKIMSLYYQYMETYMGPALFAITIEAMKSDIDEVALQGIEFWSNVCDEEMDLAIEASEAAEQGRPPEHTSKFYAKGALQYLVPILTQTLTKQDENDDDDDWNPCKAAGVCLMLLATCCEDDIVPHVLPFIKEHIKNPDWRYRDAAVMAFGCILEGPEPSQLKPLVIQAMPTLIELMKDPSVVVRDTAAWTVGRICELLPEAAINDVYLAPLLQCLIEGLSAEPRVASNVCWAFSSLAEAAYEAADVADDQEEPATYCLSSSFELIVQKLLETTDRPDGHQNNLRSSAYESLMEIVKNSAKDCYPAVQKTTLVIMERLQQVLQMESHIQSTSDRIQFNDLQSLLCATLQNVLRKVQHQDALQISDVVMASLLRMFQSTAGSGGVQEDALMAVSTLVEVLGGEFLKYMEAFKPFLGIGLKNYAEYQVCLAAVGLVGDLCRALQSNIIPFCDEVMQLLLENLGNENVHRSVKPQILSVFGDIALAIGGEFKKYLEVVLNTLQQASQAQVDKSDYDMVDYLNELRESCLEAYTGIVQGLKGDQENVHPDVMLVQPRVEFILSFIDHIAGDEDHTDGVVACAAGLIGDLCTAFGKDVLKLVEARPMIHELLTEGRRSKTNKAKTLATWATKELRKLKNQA
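Inhibition scored from the CFP 486 nm/YFP 530 nm FRET ratio 45 min after adding 0.125 microM importin beta to 50 nM Rango biosensor preincubated 5 min with compound (room temperature, PBS with DTT, Tween-20, BSA). No-importin wells as positive control.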
Nrf2 inh: Nrf2 pathway inhibition; A549 ARE-Fluc reporter, luciferase luminescence, 18-24 h; Potency, µM (doses to about 46 µM), without a hit: top-dose activity change, negative = inhibition, actives largely listed as inhibitors; 2.1% of 360,000 active; note: % is set by controls: 0 for no effect and ±100 for the full control effect; nearly all actives have a fitted effect of over 60% in size
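Cells were seeded and rested 2 h, then exposed to compounds for 18-24 h. CellTiter-Fluor was read first as a viability measure. BugLite was added 15 min before the final luminescent read of ARE-luciferase activity in A549 cells.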
A549 tox: kills or reduces viability of A549 cells in Nrf2 counter-screen. A549 ARE-Fluc cells, CellTiter-Fluor viability, 18-24 h. Potency, µM (doses to about 46 µM), inactives show top-dose activity change, negative = cytotoxicity, hits mostly inhibitors. 0.16% of 390,000 active; note: % is set by controls: 0 for no effect and ±100 for the full control effect
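Cytotoxicity counterscreen: CellTiter-Fluor fluorescence was measured in A549 ARE_Fluc cells after 18-24 h of compound exposure in a concentration series. The subsequent BugLite luminescent read reports ARE-luciferase activity.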
Nrf2 activator: activates Nrf2 signaling; AREc32 ARE-luciferase reporter (MCF7-derived line), luminescence, 24 h; Potency, µM (titrated, usually from 46.1 µM), for inactives: at the top dose activation, usual class: activators; 0.31% of 410,000 active; note: % of control where 0% means no effect; nearly all actives have a fitted effect of over 65% in size
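For detection, Steady-Glo was added and plates sat 30 min at RT; before that, AREc32_Fluc cells grown overnight in OPTI-MEM/5% FBS had been treated with 23 nL compound for 24 hr at 37 deg C.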
The depositor's hits bear a star; u = inconclusive; x = not tested or not shown; [ ] = remark or other dose. A selection: hits, their analogues and other compounds. The true share with any hit is near 2.3%. Unless noted, calls come from the whole dose curve; as a rule, active = well fitted curve in the direction sought with a large enough effect; inconclusive = small, poorly fitted or top-dose-only effect, or another doubt; inactive = no such curve, though single readings can be large; an effect the other way counts as inactive or inconclusive. Potency is the fitted concentration of half-maximal effect.

SMILES	Rango release inh	Rango-impB inh	Nrf2 inh	A549 tox	Nrf2 activator
CN(C)S(=O)(=O)Oc1ccc(C(=O)Nc2cccc(Cl)c2)cc1	-14%	-1%	u	-3%	2%
CC1=C(C(=O)OCC2CCCCC2)C(c2cccc(F)c2F)CC(=O)N1 (centres undefined)	x	x	-5%	1%	0%
O=C(Nc1ccccc1)Nc1nnc(CSCc2ccccc2Cl)s1	-5%	0%	u	-2%	0%[9.22 µM]
CN(CCOc1ccccc1)C(=O)c1ccc(Cl)c(S(=O)(=O)N2CCCCC2)c1	18%	1%	u	-3%	0%
O=C(c1ccc2ncsc2c1)N1CCN(c2ccccc2Cl)CC1	20%	0%	3%	7%	2%
COc1ccccc1-c1nnc(SCC(=O)Nc2ccc(Cl)cc2Cl)o1	-11%	-2%	6%	-1%	4%
Cc1ccc(-n2ncc(C(=O)NCc3cccs3)c2C2CCN(C(=O)OC(C)(C)C)CC2)cc1C	x	x	21µM*	-20%	-1%
CCc1c(C)nc2nncn2c1NCc1ccc(Cl)cc1	x	x	8.2µM*	-17%	0%
Cc1ccc(C)c(N2CCN(C(=O)Cn3ncc4c(=O)oc5ccccc5c43)CC2)c1	x	x	3%	-1%	-1%
Nc1nc2ccccc2n1/N=C/c1ccc([N+](=O)[O-])s1	-1%	-5%	15µM*	u	6%
COc1ccc(C(=O)/C(C#N)=N/Nc2cccc([N+](=O)[O-])c2)cc1	11%	1%	23µM*	u	u
Nc1cc(S(=O)(=O)N2CCN(S(=O)(=O)c3ccc4c(c3)OCCO4)CC2)ccn1	x	x	2%	0%	x
COc1ccc(CNc2ncnc3cc(Cl)ccc23)cc1OC	-4%	-4%	16µM*	-4%	11%
CC(=O)Nc1ccc(C(=O)Nc2cccc(S(=O)(=O)N(C)c3ccccc3)c2)cc1	-1%	4%	u	1%	-2%
Cc1ccc(NS(=O)(=O)c2csc(C(N)=O)c2)cc1C	0%	4%	16µM*	-14%	0%
CCOC(=O)c1c(NC(=O)c2ccc(-n3cnnn3)cc2)sc2c1CCCC2	21µM*	-7%	u	-15%	0%
COc1ccc(Cc2[nH]n3c(=O)cc(C)nc3c2-c2ccccc2)cc1	8%	-2%	u	-3%	1%
Cc1oc2c(c1C(=O)N1CCC(C)CC1)C(=O)c1ccccc1C2=O	18%	-1%	26µM*	u	-4%
Nc1cc(C(=O)OCC(=O)NNC(=O)c2cccs2)ccc1Cl	-1%	0%	3%	0%	0%
COc1cccc(-c2cc(C(=O)Nc3cc(Cl)ccc3O)on2)c1	x	x	7%	2%	7.9µM*
CC(C)Cn1c(N)c(C(=O)CSc2ccccc2)c(=O)n(C)c1=O	11%	0%	u	-2%	2%
CC1CCCN(Cc2c(O)ccc3c(=O)c(-c4ccc(Cl)cc4)c(C(F)(F)F)oc23)C1 (centres undefined)	x	x	7%	1%	1%
Cc1nn(-c2cccc(C(F)(F)F)c2)c(=O)c2ccccc12	2%	0%	0%	5%	3.5µM*
CCC12CN3CC(C)(CN(C1)C3c1ccc(O)cc1O)C2=O (centres undefined)	x	x	1%	-1%	0%
Cc1ccc(/C=C2\SC(=S)N(CCCC(=O)NC3CCCC3)C2=O)cc1	8%	0%	10µM*	8%	-3%
SMILES	Rango release inh	Rango-impB inh	Nrf2 inh	A549 tox	Nrf2 activator
C/C(=N\NC(=O)c1nnn(-c2nonc2N)c1CN(C)c1ccccc1)c1cccnc1	13%	8%	18%	2%	2%
COc1ccccc1NC(=O)C(=O)N/N=C/c1ccc([N+](=O)[O-])s1	-1%	-1%	-15%	-1%	6%
COc1ccc(C(=O)NCCc2ccc(Cl)cc2)cc1S(=O)(=O)N1CCCCC1C (centres undefined)	27%	3%	16µM*	-7%	0%
S=C(NCCN1CCOCC1)N1CCN(c2cccc(Cl)c2)CC1	10%	3%	u	-12%	2%
COc1ccccc1C(=O)COC(=O)c1cccs1	-10%	-1%	u	-8%	8.9µM*
Cc1cc(C)c(NC(=O)COC(=O)c2cccc3c2C(=O)c2ccccc2C3=O)c(C)c1	19%	4%	16µM*	-11%	0%
CNC(=O)c1ccc(N(Cc2ccccc2C)S(C)(=O)=O)cc1	39%	0%	4%	9%	2%
O=C(Nc1ccc(OC(F)(F)F)cc1)Nc1cccc([N+](=O)[O-])c1	-15%	-5%	21µM*	u	0%
COc1cccc(CN(C(=O)Cc2c[nH]c3ccccc23)C(C(=O)NC2CCCCC2)c2ccc(C)o2)c1 (centres undefined)	-9%	-1%	21µM*	u	5%
CCC1CCCCN1C(=O)c1ccc([N+](=O)[O-])o1 (centres undefined)	-7%	0%	14%	-1%	20µM*
O=C(NNC(=O)c1sc2cccc(Cl)c2c1Cl)Nc1ccccc1	7%	-3%	u	-14%	0%
CC(=O)Nc1cc(OC(C)=O)c2nonc2c1OC(C)=O	-9%	5%	15µM*	u	-3%
N#Cc1nc(Nc2cc(Cl)cc(Cl)c2)nc(NC2CCCC2)n1	x	x	u	-27%	x
CCOc1ccc(CN(C)C(=O)CNC(=O)c2ccccc2)cc1	9%	10%	-26%	1%	2%
Cc1ccc(S(=O)(=O)Nc2cccc3cccnc23)c([N+](=O)[O-])c1	-4%	0%	10µM*	u	-3%
Cc1cc(NC(=O)C2CCCN2C(=O)Nc2cccc(Cl)c2)ccc1-n1cnnn1 (centres undefined)	4%	1%	16µM*	-3%	-1%
N#Cc1c(N)nc(SCc2ccncc2)c(C#N)c1-c1cccs1	12%	0%	23µM*	-17%	6%
O=C(N/N=C/c1cccs1)c1cncc(Br)c1	0%	2%	u	-3%	0%
O=C(CSc1nc2ccccc2c(=O)[nH]1)N1CCN(S(=O)(=O)c2ccccc2)CC1	-2%	0%	-4%	20%	-1%
Cc1ccc2nc(Cl)c(/C=N/n3c(C)nnc3C)cc2c1	-5%	1%	19%	0%	0%
